21 compounds from PubChem BioAssay (NCI) can be followed below.

Common to all, as to experiment: NCI-60 one-dose screen, 48 h (100 = growth as untreated, 0 = no growth, -100 = all killed)
Settings in all cases: 10 µM unless noted

For experiment [1], the system named is HCT-15 colon.
Experiment [2] has as its system HT29 colon.
In experiment [3] the test system is SNB-75 CNS.
The test system of experiment [4] is SNB-19 CNS.
Experiment [5] relates to U251 CNS.
Experiment [6] relates to PC-3 prostate.
The subject of experiment [7] is SK-MEL-5 melanoma.
Experiment [8] deals with UACC-62 melanoma.
Experiment [9] deals with LOX IMVI melanoma.
In experiment [10] the test system is SK-MEL-28 melanoma.

Compounds without any hit were thinned out: in the full panel of roughly 83,000, 20% have a hit.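 Plates (96-well) were seeded with cells, treated with compound at one concentration, and incubated for 48 hours before percent growth was determined.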 A number with no mark means an inactive call. Calls of active or inactive are those of the source. Rule for the calls: active = growth percent below 10; inactive = the rest.

Take `CCCCN(CCCC)CCCn1c(=O)c2sc3ncccc3c2n2nnc(-c3ccccc3)c12`: the growth in experiment [1] was 99.8%; in [2], 74.4%; in [3], 86.1%; in experiment [4], 101%; in [5], 95.3%; in [6], 91.3%. The growth was 107% in experiment [7], 90.8% in [8], 110% in experiment [9] and 98.4% in experiment [10].
Turning to `CN1CCN(C2=C(Cl)C(=O)c3ccccc3C2=O)CC1`, the growth in experiment [1] was 33%; in experiment [2] it was 66.7%; in experiment [3], 90.9%; in experiment [4] it was 93.1%; in experiment [5], 87%; in [6] it was 60.5%. Also, the growth in experiment [7] is 26.8%; in experiment [8] it was 32.9%; in [9] it was 11.4%; in experiment [10] it was 73.8%.
Turning to `CC1(C)N=C(N)N=C(N)N1c1cccc(CN)c1`, the growth in experiment [1] is 97.8%; in experiment [2] it was 95.7%; in experiment [3], 73.6%; in [4] it was 100%; in [5] it was 98.9%; in [6] it was 87.3%. Besides, the growth in experiment [7] was 109%; in experiment [8] it was 95.9%; in experiment [9] it was 89.2%; in [10], 106%.
For `N#Cc1cnn2c(-c3ccc(Cl)cc3)nc(NCCc3ccccc3)nc12`, the growth in [1] is 103%; in experiment [2], 80.7%; in experiment [3], 78.8%; in [4] it was 100%; in experiment [5] it was 97%; in experiment [6], 73.7%. Moreover, the growth was 99.8% in experiment [7], 65.7% in experiment [8], 84.9% in experiment [9] and 101% in experiment [10].
Take `CN1CCN(CCCOc2ccc3nc(Nc4cc(Cl)cc(Cl)c4)ccc3c2)CC1`: the growth in [1] is -87.6% (active); in experiment [2], -94.4% (active); in experiment [3], -94.5% (active); in [4] it was -76.2% (active); in experiment [5], -87.5% (active); in experiment [6], -57.8% (active). In addition, the growth in experiment [7] is -94.9% (active); in experiment [8] it was -81.5% (active); in [9] it was -94.4% (active); in experiment [10], -87.2% (active).
Consider `Nc1c(C(=O)c2ccc(Cl)s2)sc2nc3c(cc12)CCCC3`, for which the growth in experiment [1] is 107%; in experiment [2] it was 94.2%; in experiment [3], 103%; in experiment [4] it was 105%; in [5], 97.8%; in experiment [6], 88.4%. Further, the growth in experiment [7] is 96.8%; in [8], 106%; in [9] it was 96.8%; in experiment [10], 119%.
In the case of `COc1ccc(-c2nc3ccccn3c2/C=C/C(=O)c2cc(OC)c(OC)c(OC)c2)cc1`, the growth in experiment [1] was 50.4%; in experiment [2], 45.2%; in experiment [3], 44.3%; in experiment [4] it was 72.4%; in [5], 36%; in experiment [6] it was 56.2%. The growth is 26.9% in experiment [7], 45.2% in experiment [8], 44.2% in experiment [9] and 41.1% in experiment [10].
Take `Nc1c(-c2nc3ccccc3c(=O)[nH]2)nnn1-c1ccc(Cl)cc1`: the growth in experiment [1] is 93.1%; in experiment [2] it was 68.7%; in [3] it was 24.7%; in [4], 76%; in experiment [5], 74.6%; in [6], 85.3%. The growth in [7] was 92.6%; in experiment [8], 99.1%; in experiment [9] it was 107%; in experiment [10], 81.1%.
Take `CCNCCNc1cc(-c2cccc(C(F)(F)F)c2)c(C#N)c2nc3ccccc3n12`: the growth is -91.4% (active) in experiment [1]; -82.5% (active) in experiment [2]; -89.3% (active) in [3]; -20.3% (active) in [4]; -88.7% (active) in experiment [5]; -59% (active) in experiment [6]. For the same compound, the growth in [7] was -96.1% (active); in [8], -68.6% (active); in experiment [9] it was -85.7% (active); in [10], -81.9% (active).
For `CO/C(=C1/NC(=O)C(Cc2ccc(O)c(Br)c2)N(C)C(=O)C(C)NC(=O)CCC/C=C(\C)CCC(C)OC1=O)c1ccccc1` (configuration not stated), the growth in experiment [1] is 3.37% (active); in [2] it was 5.97% (active); in experiment [3] it was -94.2% (active); in [4] it was -4.37% (active); in [5], -36.8% (active); in experiment [6] it was -9.06% (active). The growth in [7] is -67.6% (active); in [8], 9.3% (active); in experiment [9] it was -34.2% (active); in experiment [10], -25.8% (active).
On to `CN(C)c1ccc(/C=N/NC(=O)COc2cc(=O)n(C)c3ccccc23)cc1`, for which the growth in experiment [1] was 104%; in [2] it was 108%; in experiment [3], 76.8%; in experiment [4], 88.4%; in [5], 104%; in experiment [6], 101%. The growth in [7] is 101%; in experiment [8], 88.5%; in experiment [9] it was 99.8%; in experiment [10], 109%.
In the case of `CC1(C)C(=O)/C(=C\c2cccnc2)C[C@]2(C)[C@H]3CC=C4[C@@H]5C[C@@](C)(C(=O)O)CC[C@]5(C)CC[C@@]4(C)[C@]3(C)CC[C@@H]12`, the growth in experiment [1] is 87.5%; in experiment [2] it was 91.5%; in experiment [3], 82%; in experiment [4] it was 96.8%; in experiment [5], 89%; in experiment [6], 75.3%. The growth in experiment [7] was 109%; in experiment [8] it was 97.7%; in [9] it was 99.5%; in [10] it was 109%.
Consider `C=C(Cl)COC(=O)C(C)(C)O`, for which the growth in [1] is 102%; in experiment [2] it was 92.8%; in experiment [3], 84.6%; in [4] it was 105%; in experiment [5] it was 100%; in experiment [6], 92.8%. Besides, the growth in experiment [7] was 106%; in experiment [8], 111%; in experiment [9] it was 94.8%; in [10], 97.7%.
Consider `C/C(Cc1ccc(Cl)cc1)=C(/c1ccc(Cl)cc1)c1ccc(OCCN(C)C)cc1`, for which the growth in experiment [1] was 2.19% (active); in experiment [2], 8.12% (active); in experiment [3] it was 68.7%; in [4], 69.4%; in experiment [5] it was 38.2%; in experiment [6] it was 58.1%. Moreover, the growth was 67.5% in [7], 82% in [8], -88% (active) in experiment [9] and 84.4% in experiment [10].
Take `CCN(CC)CCOC(=O)N1c2ccccc2Sc2ccccc21`: the growth in experiment [1] is 102%; in experiment [2], 75.9%; in [3], 84.2%; in [4] it was 97.8%; in [5], 91.8%; in [6], 68.8%. The growth was 94.2% in experiment [7], 91% in experiment [8], 96.7% in [9] and 101% in experiment [10].
For `COc1ccc(-n2ncn(CCCCCCn3cnn(-c4ccc(OC)cc4)c3=O)c2=O)cc1`, the growth in experiment [1] was 95.3%; in experiment [2], 101%; in experiment [3], 79.8%; in experiment [4], 90.3%; in [5], 94.3%; in experiment [6] it was 84.8%. The results for the growth in experiment [7], in [8] and in experiment [10] were 95.2%, 76.5% and 98%, respectively.
In the case of `O=C(NCc1cccnc1)c1cc(-c2csc3c(=O)cc(N4CCOCC4)oc23)cc2c1OCCO2`, the growth in [1] was 66.5%; in experiment [2], 18%; in [3], -9.26% (active); in experiment [4] it was 47.5%; in [5], 51.8%; in experiment [6], 38.6%. Besides, the growth is 39.6% in experiment [7], 12.2% in experiment [8] and 49% in experiment [10].
On to `COc1ccc(C2CC(c3ccc4ccccc4c3)=NN2c2nc(O)c(C3=c4cc(Cl)ccc4=NC3=O)s2)cc1` (configuration not stated), for which the growth in experiment [1] was -33.4% (active); in experiment [2], -46.5% (active); in experiment [3] it was -51.5% (active); in experiment [4], 3.08% (active); in experiment [5], -94.6% (active); in experiment [6] it was -44.4% (active). The growth was -95.2% (active) in experiment [7], -46.5% (active) in experiment [8], -75.7% (active) in [9] and -18.8% (active) in experiment [10].
`O=C(/C=C/C12c3ccccc3C(c3ccccc31)C1C(=O)NC(=O)C12)c1ccc(Cl)cc1` (configuration not stated): the growth was -43.1% (active) in experiment [1]; 7.13% (active) in experiment [2]; 8.43% (active) in experiment [3]; 17.3% in experiment [4]; -10.9% (active) in [5]; 21.7% in experiment [6]. Also, the growth in experiment [7] was -61.5% (active); in [8], -18.3% (active); in experiment [9] it was -87.9% (active); in [10], -32.1% (active).
`C=C(C)[C@@H]1CC[C@]2(CO)CC[C@]3(C)[C@H](CC[C@@H]4[C@@]5(C)C=C(C#N)C(=O)C(C)(C)[C@@H]5CC[C@]43C)[C@@H]12`: the growth in [1] was 3.8% (active); in [2] it was 8.33% (active); in experiment [3], 52.1%; in experiment [4], 18.5%; in experiment [5], 9.63% (active); in experiment [6] it was 6.8% (active). Further, the growth in experiment [7] is 12%; in [8], -33% (active); in [10], 20.9%.
`CCC(C)NCc1ccccc1` (configuration not stated): the growth in [1] is 107%; in experiment [2] it was 84.9%; in experiment [3], 95.9%; in [4], 102%; in experiment [5], 102%; in experiment [6], 78.1%. The growth is 106% in [7], 95.3% in experiment [8], 102% in experiment [9] and 112% in experiment [10].
